# Bioassay records: PubChem, National Center for Advancing Translational Sciences (NCATS)
# Pf growth 96h = P. falciparum growth inhibition at 96 hours. P. falciparum luciferase reporter growth, 96 h. Potency, µM (series often up to 28.7 µM), for inactives: at the highest dose activity change, negative = inhibition, usual class: inhibitors. 320,000 tested, 6.9% active. AID 504834; note: potency is the fitted concentration of half-maximal effect; % is set by controls: 0 for no effect and ±100 for the full control effect
#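 Parasite growth measured via integrated firefly luciferase reporter in P. falciparum. Infected erythrocytes at 2% hematocrit, 0.05% parasitemia final were treated 96 hours at 37 C under 5% CO2, and luminescence was read.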
# HCV inh = blocks hepatitis C virus; Huh7.5.1 HCVcc-Cre infection, luciferase reporter, 44 h; Potency, µM (highest dose often 41.8 µM), for the others: top-dose activity change, negative = inhibition, hits mostly inhibitors; 340,000 tested, 3.4% active; AID 651820; note: potency is the fitted concentration of half-maximal effect; % is set by controls: 0 for no effect and ±100 for the full control effect
#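 1,000 cells/well; 4 h culture; + compound; + HCVcc-Cre (~0.5 moi); 44 h; luciferase substrate, RT 15 min; read 15 sec.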
# Pf growth 48h = P. falciparum growth inhibition at 48 hours (one generation) | AID 504832 | Potency, µM (series often up to 28.7 µM), without a hit: at the top dose activity change, negative = inhibition, actives largely listed as inhibitors | P. falciparum luciferase growth in erythrocytes, 48 h | 310,000 tested, 5.9% active; note: potency is the fitted concentration of half-maximal effect; % is set by controls: 0 for no effect and ±100 for the full control effect
#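 Luciferase-expressing P. falciparum in infected erythrocytes (2% hematocrit, 0.1% parasitemia final) in RPMI 1640/0.5% Albumax were exposed to compound for 48 hours at 37 C, 5% CO2; growth read as luminescence.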
# AMA1 RON2 block = inhibitors of Plasmodium falciparum AMA1-RON2 interaction; AlphaScreen AMA1-biotinylated RON2 peptide binding; 360,000 tested, 0.2% active; Potency, µM (series often up to 58.2 µM), without a hit: at the highest dose activity change, negative = inhibition, most hits filed as inhibitors; AID 720542;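 note: potency is the fitted concentration of half-maximal effect; 0% = vehicle wells and -100% = peptide control; nearly all actives have a fitted effect of over 45% in size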
#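 AMA1 (3D7) with his tag at 25 nM final met compounds first, then biotinylated RON2 peptide at 25 nM; detection used donor plus acceptor beads, 10 µg/mL apiece, read by AlphaScreen after 30 min at room temperature.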
# Cycloheximide cs = affects cycloheximide protein synthesis inhibition readout, counter-screen; cell reporter, cycloheximide protein synthesis inhibition counterscreen; max response, %; 300,000 tested, 12% active; AID 2314; in the data active = max response mostly above about 13%, no sharp cut-off; inactive = mostly below about 14%; note: read at 38.3 µM for the half of the compounds with a filed dose; 0% is about no effect
# Shiga toxin inh = blocks Shiga toxin action in Vero cells; Vero cells, Shiga toxin protein synthesis inhibition reporter; 290,000 tested, 9.2% active; inhibition, % at 38.7 µM; AID 2315; in the data active = inhibition mostly above about 28%, no sharp cut-off; inactive = mostly below about 43%; note: 0% is about no effect
# Starred values were filed as active, the others as inactive; ? = inconclusive; · = no result given; + = active, no number; [ ] = remark or other dose. Only some compounds are listed: those with a hit (about 21% of all), similar ones and a draw of the others. Unless noted, calls come from the whole dose curve; as a rule, active = well fitted curve in the direction sought with a large enough effect; inconclusive = small, poorly fitted or top-dose-only effect, or another doubt; inactive = no such curve, though single readings can be large; an effect the other way counts as inactive or inconclusive.
SMILES,Pf growth 96h,HCV inh,Pf growth 48h,AMA1 RON2 block,Cycloheximide cs,Shiga toxin inh
CCN(CC)C(=O)CC(c1ccc(OC)cc1)c1c(OC)cc(OC)c2c(-c3ccccc3)cc(=O)oc12 (centres undefined),·,·,·,·,7,-2
CC(=O)N(C)c1ccc(NC(=O)c2ccccc2C(=O)O)cc1,1%,10%,1%,-5%,4,8
CC(=O)Cc1nsc(NC(=O)c2cccc(F)c2)n1,?,4%,105%,-10%,41*,72*
CCCCNC(=O)COC(=O)c1ccccc1F,9%,9%,2%,5%,10,5
CCc1nc2c(OCc3ccc(Cl)cc3Cl)cccn2c1N(C)C(=O)CC(C)C,·,·,·,-4%,·,·
Nc1ncc(Br)cc1S(=O)(=O)NCCC(=O)NCCc1ccccc1,-15%,12%,5%,-5%,27*,13
Cc1ccc(-c2nc(NC(=O)c3nn(C)cc3[N+](=O)[O-])sc2C)cc1,·,4.5µM*,9%,-1%,-5,-15
COc1ccccc1NS(=O)(=O)c1cc(NC(=O)c2ccccc2C)ccc1N1CCOCC1,·,-8%,·,-12%[11.6 µM],·,·
CCOc1ccccc1CN1CCC(n2nccc2NC(=O)C2CCCC2)CC1,-11%,?,12µM*,-3%,-2,12
N#CCSc1nc2ccccc2o1,4%,14%,40%,-6%,1,-8
O=C(Nc1cc2c3c(c1)C1CCCC1CN3CC1CCCC21)c1ccccc1 (centres undefined),45%,16µM*,13µM*,-29%,-2,-19
O=C(c1cc(-c2ccc3c(c2)OCO3)on1)N1CCOCC1,26%,5%,87%,1%,20*,+
COc1ccc(/C=N/Nc2cc(N(C)C)nc(N(C)C)n2)cc1,12µM*,?,?,?,3,-10
CCN(Cc1ccncc1)C(=O)c1cc(COc2ccc(OC)cc2Cl)on1,?,?,-14%,-2%,42*,99*
CCC(C)C(NC(=O)c1ccccc1NC(=O)c1ccc(OC)cc1)C(=O)NCCCn1ccnc1 (centres undefined),?,-21%,?,-3%,12,-3
COc1cccc2c1Oc1ncccc1N(C(=O)CCC(=O)NCc1ccccc1)C2,-3%,17%,?,13%,6,-4
Cc1ncoc1C(=O)N1CCc2c([nH]c3ccccc23)C1C(C)(C)C (centres undefined),?,11%,?,-9%,2,10
CN1CCN(c2ccccc2NC(=O)COc2ccc(Cl)cc2)CC1,0%,3%,-17%,0%,-5,-14
Cc1ccc(S(=O)(=O)Nc2cc(C(=O)NCCN3CCCC3)ccc2N2CCCCC2)cc1,·,-27%,12µM*,-1%,-4,-17
O=C(Cc1ccsc1)Nc1ccc(S(=O)(=O)C(F)F)cc1,26%,5%,14%,25%,23*,49*
CC1CCCC(C)N1S(=O)(=O)c1ccc(NC(=O)CCn2cnc3ccccc3c2=O)cc1 (centres undefined),·,23%,13µM*,-7%,14,13
Cc1cc(N2CCOCC2)nc(SCC(=O)c2ccccc2)n1,?,?,47%,2%,51*,96*
COc1cccc(CC2(CO)CCCN(Cc3cn[nH]c3-c3ccc(F)cc3)C2)c1 (centres undefined),256%,-2%,?,0%,-3,-11
O=C(NC1CCCCC1)c1cccs1,8%,-4%,·,-3%,24*,33
CCn1c(C)cc(C(=O)CSc2nnc(C3CC3)n2C2CC2)c1C,·,·,·,-13%,·,·
SMILES,Pf growth 96h,HCV inh,Pf growth 48h,AMA1 RON2 block,Cycloheximide cs,Shiga toxin inh
Cc1ccc(NC(=O)CN2C(=O)C3C4C=CC(C4)C3C2=O)cc1 (centres undefined),1%,2%,152%,8%,16,10
CCOC(=O)c1csc(NC(=O)c2ccc3c(c2)OCCO3)n1,-6%,14µM*,196%,-13%,51*,127*
Cc1ccc(S(=O)(=O)Nc2ccccc2F)cc1C(=O)NCc1ccco1,?,12%,-12%,6%,·,·
O=C(N/N=C/c1cc(Cl)ccc1O)c1ccncc1,?,?,2.3µM*,-76%,2,-4
COc1cccc2cc(-c3ccccc3)c(=O)oc12,24%,-1%,104%,14%,48*,104*
CCN(CC)CCNc1ncnc2c1[nH]c1ccc(OC)cc12,2%,·,4%,·,-2,-8
COc1ccc2[nH]c3c(c2c1)CCN1C(=O)N([C@@H](C)C(=O)NC2CCCCC2C)C(=O)[C@]31C (some centres undefined),12µM*,-28%,9.3µM*,-2%,-1,4
COc1nc(N/N=C/c2ccc(-c3ccccc3[N+](=O)[O-])o2)nc(N2CCOCC2)n1,?,11µM*,14%,20%,70*,110*
COc1ccc(C)cc1NC(=O)c1cc(S(=O)(=O)N2CCCC2)cn1C,?,-2%,-9%,-7%,-3,-3
CC1CCCC(NC(=O)COC(=O)[C@@H](NC(=O)c2ccc(F)cc2)C(C)C)C1C (some centres undefined),·,2%,·,11%,·,·
COC(=O)C/C=C/[C@@H](C)[C@@H](/C=N/O[C@H](C)c1cn([C@@H]2COC[C@H]2O)nn1)NS(=O)(=O)c1ccc(C)cc1,-16%,7%[8.37 µM],?,·,-2,-11
Cc1n[nH]c(C)c1S(=O)(=O)N1CCC(C(=O)Nc2cccc(F)c2)CC1,?,-29%,9%,9%,6,-11
CCOc1ccc(C2C(C#N)=C(N)N3C(=C2C#N)Sc2ccccc23)cc1 (centres undefined),-28%,2%,?,3%,26*,65*
CCOC(=O)c1c(-n2c(C)cc(/C=C3\C(=O)NC(=O)N(C)C3=O)c2C)sc2c1CCCC2,3.7µM*,14µM*,?,4%,-2,-23
Oc1ccc2ccccc2c1/C=C/c1ccc2c(Br)cc(Br)c(O)c2n1,·,?,·,33%,·,·
O=C(Nc1ccccc1Cl)c1ccc(C(=O)Nc2ccccc2Cl)cc1,·,9%,·,-17%,·,·
COc1ccc(S(=O)(=O)N2CCOc3ccccc32)cc1,-9%,-11%,·,8%,-4,13
O=C(Nc1ccc(C(=O)N2CCCCC2)cc1)c1ccccc1Br,·,-17%,·,-7%,·,·
Cc1ccc(C(=O)NC(=C(Cl)Cl)S(=O)(=O)c2ccc(C)cc2)cc1,3%,-18%,9%,1%,13,24
O=C(Nc1cccc(C(=O)N2CCCC2)c1)C1CCCCC1,·,-5%,·,3%,·,·
